Experimental data as given in PubChem BioAssay (NCI).
The panel holds about 83,000 compounds, 20% with a hit somewhere; the sample as a whole holds those more often.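 For each line, cells grew in 96-well plates with the test compound present at a single concentration for 48 hours.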 The source made the active and inactive calls. The calls were made as follows: active = growth percent below 10; inactive = the rest.

Tested on: SW-620 colon
Test: NCI-60 one-dose screen, 48 h (100 = growth as untreated, 0 = no growth, -100 = all killed)
Details: 10 µM

SMILES	growth
CC(=O)NNc1ccc2nnc(-c3ccc(Br)cc3)n2n1	102% (inactive)
O=C(Nc1ccc(I)cc1F)c1cc(-c2ccc(F)cc2F)ccc1O	10.1% (inactive)
CS(=O)(=O)Nc1ccc(-c2ccc3c(c2)ncn3-c2ccc(NC(=O)Nc3ccc(Br)cc3)cc2)cc1	1.27% (active)
Cc1ccc(NCC(=O)Nn2c(COc3ccccc3)nc3ccccc3c2=O)cc1	95.1% (inactive)
C=CC(=O)Nc1ccc(C(=O)/C=C/c2ccc(N(C)CCF)cc2)c(O)c1	5.99% (active)
Cc1ccc(C(C)C)cc1NC(=O)c1ccccc1O	62.8% (inactive)
Nc1nc(Nc2ccccc2)nn1Cc1c(Cl)cccc1Cl	56.3% (inactive)
COc1ccc(-c2cc(-c3cc(C(=O)c4ccccc4)n4ccc(C)cc34)nc(N)c2C#N)cc1	78.9% (inactive)
CC(=O)Oc1ccccc1C(=O)Oc1ccc(C(=O)/C=C/c2ccncc2)cc1	6.33% (active)
CC1(C)CC[C@]23CC[C@]4(C)[C@H](CC[C@@H]5[C@@]6(C)CC[C@H](N)C(C)(C)[C@@H]6CC[C@]54C)[C@H]2[C@H]1OC3=O	-73.7% (active)
COc1ccc(/C=C/C(=O)c2ccc(S(=O)(=O)NCCNc3nc(Nc4ccc(F)cc4)nc(N(C)C)n3)cc2)cc1	26.4% (inactive)
O=C(c1ccc(Cl)cc1)C1[C@H](c2ccccc2Br)[C@@H](c2ccccc2)NC12C(=O)Nc1ccc(Br)cc12 (some centres undefined)	7.29% (active)
COc1cnc2c(c1)C(=O)c1c-2n(CCCNC(C)C)c(=O)c2cc(OC)c(OC)cc12	-24.9% (active)
CC(=O)Nc1ccc(-n2cnc3cc(-c4ccc(NS(C)(=O)=O)cc4)ccc32)cc1	71.5% (inactive)
CC[C@@]1(O)C(=O)OCc2c1cc1n(c2=O)Cc2c-1nc1cc(F)c(C)c3c1c2[C@@H](N)CC3	8.5% (active)
COc1ccc2c(c1)N=C(C(=O)O)/C2=C/c1sc(Nc2ccc(O)cc2)nc1O	74.7% (inactive)
COc1ccc(NC(=O)CSc2nnc(-c3ccc4nc(-c5ccc(Cl)cc5)[nH]c4c3)o2)cc1	1.97% (active)
CC(=O)Nc1ccc(-c2cn(-c3cccc(C(=O)Nc4cc(CN5CCOCC5)cc(C(F)(F)F)c4)c3)nn2)cn1	-72.6% (active)
COc1ccc(-c2nc(Nc3ccccc3S(N)(=O)=O)c3ccccc3n2)cc1	8.47% (active)

SMILES	growth
Cc1ccc(CSc2nc(-c3ccc(F)cc3)c(C#N)c(=O)[nH]2)cc1	102% (inactive)
COc1cccc(COc2ccc(/C=C3\Oc4cc(O)ccc4C3=O)cc2)c1	36% (inactive)
CC(=O)Nc1ccc(-n2cnc3cc(-c4ccc(O)cc4)ccc32)cc1F	28.2% (inactive)
CC1CC(c2ccc(N(C)C)cc2)=NN1c1nc(O)c(C2=c3cc(Br)ccc3=NC2=O)s1 (centres undefined)	78.9% (inactive)
CN1CCc2c(sc3ncnc(N/N=C/c4ccc5ccccc5c4)c23)C1	22.9% (inactive)
O=C(Nc1ccc(Cl)c(C(F)(F)F)c1)c1cncc(C#Cc2cnc3ccc(N4CCOCC4)nn23)c1	19.4% (inactive)
O=C(N=Nc1c(O)[nH]c2ccc(Br)cc12)c1ccc2nc(-c3ccccc3)[nH]c2c1	-60% (active)
COc1cc(/C=C/C(=O)c2ccc(F)cc2)ccc1Oc1nc(Nc2ccc(F)cc2)nc(N(C)C)n1	2.33% (active)
O=C1Nc2ccc(Cl)cc2/C1=C/c1cccc(OCc2ccccn2)c1	-38% (active)
Cc1cc(C(F)(F)F)ccc1C(=O)Nc1sc2c(c1C#N)CCC(=O)C2	-34.4% (active)
COc1ccc(C(=O)NC(=S)N2CCN(c3ncnc4c3cnn4-c3ccccc3)CC2)cc1	80.5% (inactive)
Cn1cc(/C=N/Nc2ccnc3cc(Cl)ccc23)c2ccccc21	-62.8% (active)
COc1ccc(N(C)c2cc(C#N)nc3ccccc23)cc1N	19% (inactive)
Cc1cc2nc3c4ccccc4n(CCO)c3nc2cc1C	75.5% (inactive)
CCCn1c(=O)c2[nH]c(-c3ccc(OCc4nc5ccc(F)cc5[nH]4)cc3)nc2n(CCC)c1=O	17.1% (inactive)
Cc1cc(=O)oc2cc(OCCCCOc3ccc(/C=C/C(=O)Nc4cccc(Cl)c4)cc3)ccc12	61.9% (inactive)
CCOC(=O)c1sc(N/N=C(\C)c2ccc3c(c2)Nc2ccccc2S3)nc1C	20.3% (inactive)
Cc1nn(-c2ccccc2)c2ncn(CC(=O)N/N=C/c3c[nH]c4ccccc34)c(=O)c12	95.4% (inactive)

Tested on: MCF7 breast
Test: as above
Details: 10 µM

SMILES	growth
CC(=O)NNc1ccc2nnc(-c3ccc(Br)cc3)n2n1	87.8% (inactive)
O=C(Nc1ccc(I)cc1F)c1cc(-c2ccc(F)cc2F)ccc1O	-12.8% (active)
CS(=O)(=O)Nc1ccc(-c2ccc3c(c2)ncn3-c2ccc(NC(=O)Nc3ccc(Br)cc3)cc2)cc1	-35.1% (active)
Cc1ccc(NCC(=O)Nn2c(COc3ccccc3)nc3ccccc3c2=O)cc1	82% (inactive)
C=CC(=O)Nc1ccc(C(=O)/C=C/c2ccc(N(C)CCF)cc2)c(O)c1	-19.5% (active)
Cc1ccc(C(C)C)cc1NC(=O)c1ccccc1O	40.2% (inactive)
Nc1nc(Nc2ccccc2)nn1Cc1c(Cl)cccc1Cl	16% (inactive)
COc1ccc(-c2cc(-c3cc(C(=O)c4ccccc4)n4ccc(C)cc34)nc(N)c2C#N)cc1	53.3% (inactive)
CC(=O)Oc1ccccc1C(=O)Oc1ccc(C(=O)/C=C/c2ccncc2)cc1	0.657% (active)
CC1(C)CC[C@]23CC[C@]4(C)[C@H](CC[C@@H]5[C@@]6(C)CC[C@H](N)C(C)(C)[C@@H]6CC[C@]54C)[C@H]2[C@H]1OC3=O	-80.1% (active)
COc1ccc(/C=C/C(=O)c2ccc(S(=O)(=O)NCCNc3nc(Nc4ccc(F)cc4)nc(N(C)C)n3)cc2)cc1	-15.2% (active)
O=C(c1ccc(Cl)cc1)C1[C@H](c2ccccc2Br)[C@@H](c2ccccc2)NC12C(=O)Nc1ccc(Br)cc12 (some centres undefined)	-2.68% (active)
COc1cnc2c(c1)C(=O)c1c-2n(CCCNC(C)C)c(=O)c2cc(OC)c(OC)cc12	11.8% (inactive)
CC(=O)Nc1ccc(-n2cnc3cc(-c4ccc(NS(C)(=O)=O)cc4)ccc32)cc1	16.8% (inactive)
CC[C@@]1(O)C(=O)OCc2c1cc1n(c2=O)Cc2c-1nc1cc(F)c(C)c3c1c2[C@@H](N)CC3	8.66% (active)
COc1ccc2c(c1)N=C(C(=O)O)/C2=C/c1sc(Nc2ccc(O)cc2)nc1O	27.9% (inactive)
COc1ccc(NC(=O)CSc2nnc(-c3ccc4nc(-c5ccc(Cl)cc5)[nH]c4c3)o2)cc1	17.1% (inactive)
CC(=O)Nc1ccc(-c2cn(-c3cccc(C(=O)Nc4cc(CN5CCOCC5)cc(C(F)(F)F)c4)c3)nn2)cn1	-84% (active)
COc1ccc(-c2nc(Nc3ccccc3S(N)(=O)=O)c3ccccc3n2)cc1	9.02% (active)

SMILES	growth
Cc1ccc(CSc2nc(-c3ccc(F)cc3)c(C#N)c(=O)[nH]2)cc1	89.2% (inactive)
COc1cccc(COc2ccc(/C=C3\Oc4cc(O)ccc4C3=O)cc2)c1	37.8% (inactive)
CC(=O)Nc1ccc(-n2cnc3cc(-c4ccc(O)cc4)ccc32)cc1F	26.3% (inactive)
CC1CC(c2ccc(N(C)C)cc2)=NN1c1nc(O)c(C2=c3cc(Br)ccc3=NC2=O)s1 (centres undefined)	78.6% (inactive)
CN1CCc2c(sc3ncnc(N/N=C/c4ccc5ccccc5c4)c23)C1	20.7% (inactive)
O=C(Nc1ccc(Cl)c(C(F)(F)F)c1)c1cncc(C#Cc2cnc3ccc(N4CCOCC4)nn23)c1	-13.3% (active)
O=C(N=Nc1c(O)[nH]c2ccc(Br)cc12)c1ccc2nc(-c3ccccc3)[nH]c2c1	-53.4% (active)
COc1cc(/C=C/C(=O)c2ccc(F)cc2)ccc1Oc1nc(Nc2ccc(F)cc2)nc(N(C)C)n1	16.6% (inactive)
O=C1Nc2ccc(Cl)cc2/C1=C/c1cccc(OCc2ccccn2)c1	-0.24% (active)
Cc1cc(C(F)(F)F)ccc1C(=O)Nc1sc2c(c1C#N)CCC(=O)C2	2.31% (active)
COc1ccc(C(=O)NC(=S)N2CCN(c3ncnc4c3cnn4-c3ccccc3)CC2)cc1	54.3% (inactive)
Cn1cc(/C=N/Nc2ccnc3cc(Cl)ccc23)c2ccccc21	-78.4% (active)
COc1ccc(N(C)c2cc(C#N)nc3ccccc23)cc1N	9.87% (active)
Cc1cc2nc3c4ccccc4n(CCO)c3nc2cc1C	52.1% (inactive)
CCCn1c(=O)c2[nH]c(-c3ccc(OCc4nc5ccc(F)cc5[nH]4)cc3)nc2n(CCC)c1=O	8.76% (active)
Cc1cc(=O)oc2cc(OCCCCOc3ccc(/C=C/C(=O)Nc4cccc(Cl)c4)cc3)ccc12	50.8% (inactive)
CCOC(=O)c1sc(N/N=C(\C)c2ccc3c(c2)Nc2ccccc2S3)nc1C	-2.84% (active)
Cc1nn(-c2ccccc2)c2ncn(CC(=O)N/N=C/c3c[nH]c4ccccc34)c(=O)c12	68.7% (inactive)
